Experiment [1] addresses T1, Serine/threonine-protein kinase D2 (Homo sapiens) (UniProt Q9BZL6).
T1 sequence (whole entry): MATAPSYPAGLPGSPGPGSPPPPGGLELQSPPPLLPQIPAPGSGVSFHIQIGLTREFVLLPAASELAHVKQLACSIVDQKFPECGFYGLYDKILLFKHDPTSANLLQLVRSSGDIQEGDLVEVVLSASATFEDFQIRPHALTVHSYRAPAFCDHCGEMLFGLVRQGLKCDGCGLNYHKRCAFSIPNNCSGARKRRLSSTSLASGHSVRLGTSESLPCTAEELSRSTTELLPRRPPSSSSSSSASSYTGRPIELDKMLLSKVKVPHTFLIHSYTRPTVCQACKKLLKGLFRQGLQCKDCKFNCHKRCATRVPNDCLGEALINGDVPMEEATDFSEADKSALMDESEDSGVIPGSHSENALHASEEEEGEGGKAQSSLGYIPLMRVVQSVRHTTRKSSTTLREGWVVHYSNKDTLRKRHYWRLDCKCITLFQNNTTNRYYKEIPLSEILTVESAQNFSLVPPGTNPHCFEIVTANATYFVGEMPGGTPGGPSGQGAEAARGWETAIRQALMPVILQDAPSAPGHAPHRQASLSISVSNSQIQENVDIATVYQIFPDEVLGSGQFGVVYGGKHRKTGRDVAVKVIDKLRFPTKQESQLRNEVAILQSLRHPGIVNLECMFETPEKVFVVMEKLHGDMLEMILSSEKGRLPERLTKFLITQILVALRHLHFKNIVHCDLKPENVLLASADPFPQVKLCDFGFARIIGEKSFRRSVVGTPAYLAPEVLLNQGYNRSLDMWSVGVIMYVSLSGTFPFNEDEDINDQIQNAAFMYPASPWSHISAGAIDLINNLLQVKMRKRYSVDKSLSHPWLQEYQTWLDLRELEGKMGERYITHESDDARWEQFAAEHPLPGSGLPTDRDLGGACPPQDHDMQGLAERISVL
Conditions: at 1 µM.

Experiment [2] has as its target T2, Serine/threonine-protein kinase D3 (Homo sapiens) (UniProt O94806).
T2 sequence (whole entry): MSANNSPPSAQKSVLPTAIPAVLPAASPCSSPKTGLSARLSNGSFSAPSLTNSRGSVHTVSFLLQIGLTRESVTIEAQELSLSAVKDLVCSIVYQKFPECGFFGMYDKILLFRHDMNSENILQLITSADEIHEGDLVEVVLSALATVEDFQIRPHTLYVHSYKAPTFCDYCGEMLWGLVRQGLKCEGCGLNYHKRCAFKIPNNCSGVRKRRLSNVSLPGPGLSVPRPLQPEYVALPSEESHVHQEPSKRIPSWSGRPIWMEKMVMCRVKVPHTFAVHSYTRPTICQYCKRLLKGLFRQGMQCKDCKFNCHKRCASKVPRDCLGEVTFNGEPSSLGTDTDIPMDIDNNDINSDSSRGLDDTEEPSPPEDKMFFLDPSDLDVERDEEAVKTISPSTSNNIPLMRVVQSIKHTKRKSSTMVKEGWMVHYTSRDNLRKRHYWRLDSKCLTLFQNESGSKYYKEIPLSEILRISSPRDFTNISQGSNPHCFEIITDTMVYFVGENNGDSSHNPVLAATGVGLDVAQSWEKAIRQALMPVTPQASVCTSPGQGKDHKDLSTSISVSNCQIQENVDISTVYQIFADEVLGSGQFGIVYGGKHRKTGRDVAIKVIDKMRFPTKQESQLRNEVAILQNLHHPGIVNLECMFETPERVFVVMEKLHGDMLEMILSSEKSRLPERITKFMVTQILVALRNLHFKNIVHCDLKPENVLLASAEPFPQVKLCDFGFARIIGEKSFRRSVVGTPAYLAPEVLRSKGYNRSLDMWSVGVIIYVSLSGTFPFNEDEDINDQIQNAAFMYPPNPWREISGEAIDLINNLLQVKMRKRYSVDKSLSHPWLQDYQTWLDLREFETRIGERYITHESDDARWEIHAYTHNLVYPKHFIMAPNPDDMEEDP
Conditions: at 0.1 µM.

Experiment [3] has as its target T2, Serine/threonine-protein kinase D3 (Homo sapiens). The note with it: at 1 µM.
The target in experiment [4] is T3, cGMP-dependent protein kinase 1 (Homo sapiens) (UniProt Q13976).
T3 sequence (whole entry): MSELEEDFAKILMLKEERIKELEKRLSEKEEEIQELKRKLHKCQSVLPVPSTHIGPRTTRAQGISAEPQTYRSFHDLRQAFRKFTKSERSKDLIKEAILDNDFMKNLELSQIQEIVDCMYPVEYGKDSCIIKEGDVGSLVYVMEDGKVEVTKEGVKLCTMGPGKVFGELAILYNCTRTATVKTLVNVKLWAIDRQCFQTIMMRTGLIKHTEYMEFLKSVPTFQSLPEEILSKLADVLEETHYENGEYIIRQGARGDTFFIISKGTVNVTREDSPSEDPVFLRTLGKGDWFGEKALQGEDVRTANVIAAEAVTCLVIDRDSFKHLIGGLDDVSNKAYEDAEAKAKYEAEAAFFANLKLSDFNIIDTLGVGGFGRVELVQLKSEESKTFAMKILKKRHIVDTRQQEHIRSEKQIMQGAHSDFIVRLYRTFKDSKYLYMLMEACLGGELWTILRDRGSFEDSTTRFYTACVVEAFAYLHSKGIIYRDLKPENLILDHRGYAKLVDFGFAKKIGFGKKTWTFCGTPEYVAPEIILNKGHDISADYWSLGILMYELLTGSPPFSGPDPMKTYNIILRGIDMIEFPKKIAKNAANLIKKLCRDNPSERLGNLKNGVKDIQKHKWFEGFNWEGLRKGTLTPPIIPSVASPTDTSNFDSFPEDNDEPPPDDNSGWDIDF
The note with it: at 0.1 µM.

Experiment [5] has as its target T3, cGMP-dependent protein kinase 1 (Homo sapiens). The note with it: at 1 µM.
Experiment [6] has as its target T4, cGMP-dependent protein kinase 2 (Homo sapiens) (UniProt Q13237).
T4 sequence (whole entry): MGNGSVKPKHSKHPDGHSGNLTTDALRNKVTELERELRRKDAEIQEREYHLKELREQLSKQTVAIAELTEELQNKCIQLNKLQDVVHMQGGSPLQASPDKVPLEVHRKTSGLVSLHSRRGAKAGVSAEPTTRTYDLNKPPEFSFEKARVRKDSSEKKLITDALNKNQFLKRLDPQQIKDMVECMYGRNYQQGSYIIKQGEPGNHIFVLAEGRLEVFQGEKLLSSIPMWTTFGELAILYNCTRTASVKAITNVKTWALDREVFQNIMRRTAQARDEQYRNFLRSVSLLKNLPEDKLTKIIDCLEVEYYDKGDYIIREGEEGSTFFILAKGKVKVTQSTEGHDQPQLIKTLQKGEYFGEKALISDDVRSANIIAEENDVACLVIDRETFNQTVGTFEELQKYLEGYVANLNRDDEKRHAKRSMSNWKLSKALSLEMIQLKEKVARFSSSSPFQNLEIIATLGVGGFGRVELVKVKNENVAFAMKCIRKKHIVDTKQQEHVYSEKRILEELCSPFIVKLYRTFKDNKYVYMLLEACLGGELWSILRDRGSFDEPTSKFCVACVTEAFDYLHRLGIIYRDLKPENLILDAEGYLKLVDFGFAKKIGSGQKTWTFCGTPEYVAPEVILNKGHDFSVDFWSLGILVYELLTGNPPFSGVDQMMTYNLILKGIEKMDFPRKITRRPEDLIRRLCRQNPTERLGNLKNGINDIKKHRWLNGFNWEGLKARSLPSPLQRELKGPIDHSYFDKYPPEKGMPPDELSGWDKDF
Conditions: at 0.1 µM.

Experiment [7] deals with T4, cGMP-dependent protein kinase 2 (Homo sapiens). The note with it: at 1 µM.
In experiment [8] the target is T5, cAMP-dependent protein kinase catalytic subunit PRKX (Homo sapiens) (UniProt P51817).
T5 sequence (whole entry): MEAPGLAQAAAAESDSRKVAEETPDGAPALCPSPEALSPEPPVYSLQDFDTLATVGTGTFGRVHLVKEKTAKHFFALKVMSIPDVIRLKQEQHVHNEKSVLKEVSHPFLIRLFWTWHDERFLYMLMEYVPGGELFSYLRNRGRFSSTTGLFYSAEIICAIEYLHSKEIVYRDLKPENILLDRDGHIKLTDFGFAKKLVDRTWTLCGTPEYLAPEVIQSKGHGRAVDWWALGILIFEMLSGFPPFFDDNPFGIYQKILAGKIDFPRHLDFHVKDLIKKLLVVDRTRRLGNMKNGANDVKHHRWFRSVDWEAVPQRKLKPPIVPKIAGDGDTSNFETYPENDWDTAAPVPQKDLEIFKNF
Conditions: at 0.1 µM.

The target in experiment [9] is T5, cAMP-dependent protein kinase catalytic subunit PRKX (Homo sapiens). Conditions: at 1 µM.
The target of experiment [10] is Rho-associated protein kinase 1 (Homo sapiens) (UniProt Q13464). The note with it: at 0.1 µM.
Experiment [11] has the same target. The note with it: at 1 µM.
Experiment [12] concerns the target Rho-associated protein kinase 2 (Homo sapiens) (UniProt O75116). The note with it: at 0.1 µM.
For experiment [13] the target is unchanged. Conditions: at 1 µM.
Experiment [14] addresses Ribosomal protein S6 kinase alpha-1 (Homo sapiens) (UniProt Q15418). The note with it: at 0.1 µM.
For experiment [15] the target is unchanged. Conditions: at 1 µM.
Experiment [16] concerns the target Ribosomal protein S6 kinase alpha-3 (Homo sapiens) (UniProt P51812). Conditions: at 0.1 µM.
For experiment [17] the target is unchanged. The note with it: at 1 µM.
The target in experiment [18] is Ribosomal protein S6 kinase alpha-2 (Homo sapiens) (UniProt Q15349). The note with it: at 0.1 µM.
Experiment [19] shares this target. Conditions: at 1 µM.
The target in experiment [20] is Ribosomal protein S6 kinase alpha-6 (Homo sapiens) (UniProt Q9UK32). The note with it: at 0.1 µM.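 Note: reported value is the mean inhibition of RSK4, from the GSK PKIS kinase inhibitor screen.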
Chain of Ribosomal protein S6 kinase alpha-6 (Homo sapiens) (Q9UK32 whole entry): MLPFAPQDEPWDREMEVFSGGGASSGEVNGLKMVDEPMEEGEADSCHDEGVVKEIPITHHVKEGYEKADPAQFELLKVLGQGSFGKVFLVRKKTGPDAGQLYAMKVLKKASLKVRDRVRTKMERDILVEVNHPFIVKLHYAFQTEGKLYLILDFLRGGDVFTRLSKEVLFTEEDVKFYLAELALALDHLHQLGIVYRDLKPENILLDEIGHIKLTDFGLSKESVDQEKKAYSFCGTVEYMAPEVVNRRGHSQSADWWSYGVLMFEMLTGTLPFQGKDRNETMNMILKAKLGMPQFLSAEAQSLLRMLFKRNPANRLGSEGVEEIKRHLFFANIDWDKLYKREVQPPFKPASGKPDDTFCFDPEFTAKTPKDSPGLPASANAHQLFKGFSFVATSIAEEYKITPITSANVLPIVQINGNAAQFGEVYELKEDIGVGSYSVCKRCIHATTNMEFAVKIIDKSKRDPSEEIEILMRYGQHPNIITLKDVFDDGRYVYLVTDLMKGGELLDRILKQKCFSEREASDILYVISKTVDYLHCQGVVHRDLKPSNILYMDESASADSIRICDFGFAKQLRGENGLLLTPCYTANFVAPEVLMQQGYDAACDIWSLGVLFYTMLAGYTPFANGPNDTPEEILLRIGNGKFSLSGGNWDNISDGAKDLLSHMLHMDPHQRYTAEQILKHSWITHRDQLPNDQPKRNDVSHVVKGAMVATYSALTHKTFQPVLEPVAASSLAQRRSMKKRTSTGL

Chain of Ribosomal protein S6 kinase alpha-1 (Homo sapiens) (Q15418 whole entry): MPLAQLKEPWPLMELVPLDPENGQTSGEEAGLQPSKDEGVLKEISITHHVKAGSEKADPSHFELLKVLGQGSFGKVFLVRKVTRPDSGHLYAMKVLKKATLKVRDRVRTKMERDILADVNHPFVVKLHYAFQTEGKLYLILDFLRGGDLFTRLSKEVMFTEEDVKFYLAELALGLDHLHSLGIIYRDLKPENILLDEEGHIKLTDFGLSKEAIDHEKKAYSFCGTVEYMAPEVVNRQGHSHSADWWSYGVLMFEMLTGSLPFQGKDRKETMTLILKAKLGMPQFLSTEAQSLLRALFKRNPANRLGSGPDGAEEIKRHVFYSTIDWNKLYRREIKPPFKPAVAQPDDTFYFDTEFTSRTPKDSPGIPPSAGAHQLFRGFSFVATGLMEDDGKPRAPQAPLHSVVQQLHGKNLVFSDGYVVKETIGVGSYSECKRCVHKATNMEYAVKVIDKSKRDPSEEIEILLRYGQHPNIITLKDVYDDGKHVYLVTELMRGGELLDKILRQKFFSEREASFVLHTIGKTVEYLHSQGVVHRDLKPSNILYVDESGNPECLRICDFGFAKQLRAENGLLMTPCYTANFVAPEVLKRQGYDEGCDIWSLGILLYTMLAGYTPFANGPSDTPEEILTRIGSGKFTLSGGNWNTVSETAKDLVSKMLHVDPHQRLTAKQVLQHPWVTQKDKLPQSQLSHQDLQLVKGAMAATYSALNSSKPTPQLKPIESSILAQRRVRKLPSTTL
Chain of Rho-associated protein kinase 2 (Homo sapiens) (O75116 whole entry, looked up): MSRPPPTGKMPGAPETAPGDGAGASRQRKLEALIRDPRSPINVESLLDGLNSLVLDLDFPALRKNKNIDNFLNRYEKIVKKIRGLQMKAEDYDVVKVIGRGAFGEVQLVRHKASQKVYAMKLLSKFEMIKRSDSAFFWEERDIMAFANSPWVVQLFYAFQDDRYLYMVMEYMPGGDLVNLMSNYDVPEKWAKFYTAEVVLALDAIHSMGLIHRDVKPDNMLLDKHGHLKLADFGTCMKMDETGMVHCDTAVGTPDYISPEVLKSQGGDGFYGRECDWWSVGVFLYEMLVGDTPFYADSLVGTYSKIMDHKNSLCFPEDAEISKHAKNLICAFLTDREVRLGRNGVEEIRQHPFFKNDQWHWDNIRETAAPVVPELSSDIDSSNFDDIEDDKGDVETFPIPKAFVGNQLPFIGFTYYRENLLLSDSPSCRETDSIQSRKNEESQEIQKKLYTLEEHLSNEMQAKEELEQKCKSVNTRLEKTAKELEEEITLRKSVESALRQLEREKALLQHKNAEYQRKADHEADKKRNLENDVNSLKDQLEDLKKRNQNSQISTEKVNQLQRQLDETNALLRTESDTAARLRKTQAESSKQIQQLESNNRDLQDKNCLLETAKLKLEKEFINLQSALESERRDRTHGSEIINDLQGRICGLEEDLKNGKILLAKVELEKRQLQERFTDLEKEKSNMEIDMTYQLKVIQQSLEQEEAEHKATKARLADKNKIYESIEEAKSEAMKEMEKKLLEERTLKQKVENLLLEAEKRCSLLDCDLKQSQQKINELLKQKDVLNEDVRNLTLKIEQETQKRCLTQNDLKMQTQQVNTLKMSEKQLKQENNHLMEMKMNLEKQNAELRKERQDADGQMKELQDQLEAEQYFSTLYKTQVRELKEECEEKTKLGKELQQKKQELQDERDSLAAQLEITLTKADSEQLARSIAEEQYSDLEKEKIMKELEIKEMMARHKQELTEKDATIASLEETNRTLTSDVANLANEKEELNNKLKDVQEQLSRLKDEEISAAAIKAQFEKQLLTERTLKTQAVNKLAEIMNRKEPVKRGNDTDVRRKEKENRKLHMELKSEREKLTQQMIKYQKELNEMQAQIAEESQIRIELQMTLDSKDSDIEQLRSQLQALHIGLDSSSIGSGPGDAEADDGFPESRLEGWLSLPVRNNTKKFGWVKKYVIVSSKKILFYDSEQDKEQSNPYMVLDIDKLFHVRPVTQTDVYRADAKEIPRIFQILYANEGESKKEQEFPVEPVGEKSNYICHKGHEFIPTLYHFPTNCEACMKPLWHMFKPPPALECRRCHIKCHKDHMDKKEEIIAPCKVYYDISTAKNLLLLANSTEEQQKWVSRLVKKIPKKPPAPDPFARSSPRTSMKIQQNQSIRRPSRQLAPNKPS
Chain of Rho-associated protein kinase 1 (Homo sapiens) (Q13464 2-1354 limits assumed): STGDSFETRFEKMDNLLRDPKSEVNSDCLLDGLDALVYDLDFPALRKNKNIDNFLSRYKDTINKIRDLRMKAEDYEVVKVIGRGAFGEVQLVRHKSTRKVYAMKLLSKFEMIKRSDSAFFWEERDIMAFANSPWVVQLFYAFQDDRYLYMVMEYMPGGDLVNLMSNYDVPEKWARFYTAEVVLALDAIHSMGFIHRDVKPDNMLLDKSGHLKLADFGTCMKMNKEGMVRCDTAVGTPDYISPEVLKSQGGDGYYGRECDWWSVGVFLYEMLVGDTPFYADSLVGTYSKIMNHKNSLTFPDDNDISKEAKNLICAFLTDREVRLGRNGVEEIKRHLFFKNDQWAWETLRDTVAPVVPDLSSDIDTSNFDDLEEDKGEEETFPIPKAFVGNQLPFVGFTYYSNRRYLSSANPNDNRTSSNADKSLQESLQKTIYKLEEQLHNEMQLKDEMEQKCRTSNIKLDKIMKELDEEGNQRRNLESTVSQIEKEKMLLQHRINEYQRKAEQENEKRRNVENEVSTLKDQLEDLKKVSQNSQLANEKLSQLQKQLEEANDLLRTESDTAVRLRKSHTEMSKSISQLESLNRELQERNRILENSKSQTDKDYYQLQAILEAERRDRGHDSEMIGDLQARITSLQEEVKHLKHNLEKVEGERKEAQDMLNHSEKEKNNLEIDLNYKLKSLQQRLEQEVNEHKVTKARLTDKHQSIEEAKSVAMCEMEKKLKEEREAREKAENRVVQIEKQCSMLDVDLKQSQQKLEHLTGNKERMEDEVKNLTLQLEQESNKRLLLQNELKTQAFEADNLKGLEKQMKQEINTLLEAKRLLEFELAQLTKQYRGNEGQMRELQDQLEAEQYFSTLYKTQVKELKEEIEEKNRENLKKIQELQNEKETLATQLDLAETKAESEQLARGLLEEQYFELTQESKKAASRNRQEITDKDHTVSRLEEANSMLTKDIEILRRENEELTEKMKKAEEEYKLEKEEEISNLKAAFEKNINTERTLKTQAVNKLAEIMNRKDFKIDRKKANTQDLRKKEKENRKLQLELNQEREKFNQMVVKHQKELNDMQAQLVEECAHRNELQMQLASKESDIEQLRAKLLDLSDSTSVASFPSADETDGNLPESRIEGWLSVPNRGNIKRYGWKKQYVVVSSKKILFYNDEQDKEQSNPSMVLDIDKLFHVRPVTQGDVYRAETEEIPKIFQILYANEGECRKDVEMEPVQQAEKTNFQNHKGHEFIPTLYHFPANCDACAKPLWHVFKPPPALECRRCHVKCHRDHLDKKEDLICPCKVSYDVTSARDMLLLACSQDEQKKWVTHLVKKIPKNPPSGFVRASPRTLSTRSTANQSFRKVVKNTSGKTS
Chain of Ribosomal protein S6 kinase alpha-3 (Homo sapiens) (P51812 whole entry): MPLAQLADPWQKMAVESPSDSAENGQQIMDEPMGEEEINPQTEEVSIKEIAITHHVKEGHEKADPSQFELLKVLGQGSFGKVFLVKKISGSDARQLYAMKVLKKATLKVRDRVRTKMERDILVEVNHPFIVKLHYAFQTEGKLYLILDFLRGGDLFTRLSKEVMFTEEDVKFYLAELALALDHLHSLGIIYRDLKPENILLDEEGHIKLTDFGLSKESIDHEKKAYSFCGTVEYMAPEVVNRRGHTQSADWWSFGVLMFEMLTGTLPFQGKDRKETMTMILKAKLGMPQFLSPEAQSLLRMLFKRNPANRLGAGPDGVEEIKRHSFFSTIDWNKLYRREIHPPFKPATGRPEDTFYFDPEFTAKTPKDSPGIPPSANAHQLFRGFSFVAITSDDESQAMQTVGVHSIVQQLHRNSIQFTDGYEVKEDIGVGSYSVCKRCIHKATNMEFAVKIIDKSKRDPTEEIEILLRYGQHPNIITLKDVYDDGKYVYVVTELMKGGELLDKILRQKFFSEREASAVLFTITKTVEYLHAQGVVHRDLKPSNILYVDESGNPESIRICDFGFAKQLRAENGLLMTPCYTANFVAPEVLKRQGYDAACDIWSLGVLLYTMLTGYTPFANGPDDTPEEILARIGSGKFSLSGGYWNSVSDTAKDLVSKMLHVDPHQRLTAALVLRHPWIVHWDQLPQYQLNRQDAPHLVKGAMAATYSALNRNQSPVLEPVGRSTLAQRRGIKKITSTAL

Usually inhibition stands for the drop in the measured response relative to a control, in per cent. As for `NC(=O)c1cccc(Nc2nccc(Nc3cccc4[nH]ncc34)n2)c1`, the inhibition in [1] was 5%; in [2], -3.05%; in experiment [3] it was 4.5%; in [4], -0.53%; in [5], 5.24%; in [6], 0.86%. The inhibition in [7] is 7.93%; in [8] it was 7.81%; in experiment [9] it was 9.23%; in experiment [10] it was 0.94%; in [11], 7.57%; in experiment [12] it was 1.22%. For the same compound, the inhibition was 13.4% in experiment [13]; -0.17% in experiment [14]; 7.69% in [15]; -0.11% in experiment [16]; 8.36% in [17]; -1.89% in experiment [18]. Besides, the inhibition in [19] was found to be 2.72%; in [20], 0.56%.

For `O=C1NC(=O)C(N2CCc3ccccc32)=C1c1ccc(Cl)cc1`, the inhibition in experiment [1] was determined as 4.56%; in [2], 5.53%; in [3], 6.02%; in experiment [4], 3.3%; in experiment [5], 4.19%; in experiment [6], 2.11%. Further, the inhibition was 4.33% in experiment [7]; 1.91% in [8]; 0.77% in [9]; 1.88% in experiment [10]; 2.06% in experiment [11]; 2.69% in experiment [12]. Moreover, the inhibition in experiment [13] amounted to 1.72%; in experiment [14], 1.94%; in experiment [15], 0.4%; in experiment [16], 2.23%; in experiment [17], 1.24%; in experiment [18] it was 2.52%. Moreover, the inhibition came to 2.25% in experiment [19] and 2.11% in experiment [20].

On to `CC(=O)Nc1cccc(C#Cc2cncnc2Nc2ccc(OCc3cccc(F)c3)c(Cl)c2)n1`, for which the inhibition in [1] was -0.67%; in experiment [2] it was -1.15%; in [3], -1.81%; in experiment [4], 2.8%; in experiment [5] it was 3.25%; in experiment [6], 3.49%. Besides, the inhibition in experiment [7] came to 6.99%; in [8], 1.81%; in experiment [9], 5.08%; in experiment [10] it was 1.28%; in experiment [11], 1.22%; in [12], 3.13%. The inhibition was 6.65% in [13]; 3.35% in experiment [14]; 5.09% in experiment [15]; 1.72% in experiment [16]; 4.03% in experiment [17]; -1.11% in [18]. The inhibition in experiment [19] is 0.12%; in experiment [20] it was 0.1%.

The record behind these values is ChEMBL document CHEMBL1961873, “Compounds: GSK PKIS; Assays: Nanosyn kinase panel” (2012).
